PubChem BioAssay AID920 (The Scripps Research Institute Molecular Screening Center, 2007)
The whole screen tested about 200,000 compounds, of which about 700 (0.35%) were called active. The sample as a whole holds a higher share of actives than the screen did. Unmarked numbers belong to inactive results.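 How the source made its calls: active means inhibition above a set limit, the mean inhibition across all tested compounds plus 3 SD (cut at about 34% in these data); inactive means the rest.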

Assay: STAT1 signaling inhibitors, primary screen, cell-based, HTS, luciferase reporter (AID 920);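 further: 0% = IFN-gamma with DMSO and 100% = IFN-gamma with 300 µM nifuroxazide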
Conditions: NIH 3T3 STAT1-luciferase reporter, IFN-gamma, luminescence; at 5.5 µM; active compounds read high

| SMILES | inhibition |
| --- | --- |
| CCOc1cc(NC(=O)c2ccccn2)c(OCC)cc1NC(=O)c1ccc(OC)cc1 | 3.8% |
| Oc1ccc(-c2nncn2-c2ccccc2)cc1 | -0.73% |
| COc1cccc(-c2nc3cc(C)ccc3o2)c1 | -6.24% |
| COCCNC(=S)N1CCC(NC(=O)C23CC4CC(CC(C4)C2)C3)CC1 | -0.94% |
| O=C(CSC(=S)N1CCOCC1)c1ccccc1 | -27.1% |
| COc1ccc(/C=N/NC(=O)c2ccccc2)cc1OS(=O)(=O)c1ccccc1 | 6.31% |
| COc1cc2c(C(=O)N3CCN(C)CC3)c(CSc3ccccc3)n(C)c2cc1Br | 10.4% |
| CS(=O)(=O)N(Cc1ccccc1)c1ccc(C(=O)NN=C2CCCCCC2)cc1 | 6.58% |
| CCNC(=S)NNC(=O)c1ccc2ncccc2c1 | -9.62% |
| COc1ccc2c(CC(=O)OCC(=O)Nc3ccccc3[N+](=O)[O-])coc2c1 | 0.3% |
| CCn1c(CSc2nc(C)cc(C)n2)nnc1SCC(N)=O | -4.79% |
| CCOC(=O)C1(Cc2ccc(Cl)cc2)CCN(C(=O)C2=NNC(=O)CC2)CC1 | 2.27% |
| O=c1c2ccccc2nc2n1C1(CCCCC1)Cc1ccccc1-2 | -5.21% |
| COc1ccc(-c2csc(Nc3ccccn3)n2)cc1 | -12.9% |
| COC(=O)C1=CN(Cc2ccc(OC)c(OC)c2)C=C(C(=O)OC)C1c1cccs1 | 59.2% (active) |
| CCOc1cc(C)c(Cl)cc1S(=O)(=O)n1nnc2ccccc21 | 42.2% (active) |
| O=c1cc(CSc2ccc(Cl)cc2)nc(N2CCOCC2)[nH]1 | 2.61% |
| COc1ccc(-c2nc(-c3ccccc3)no2)c(OC)c1 | 60.8% (active) |
| CCc1ccc(NC(=O)Nc2ccncc2)cc1 | -10.4% |
| Cc1nn(C)c(C)c1CN(C(=O)CCc1nnc(Cc2c[nH]c3ccccc23)o1)C(C)C | -1.77% |

| SMILES | inhibition |
| --- | --- |
| O=C(NNC(=O)C1CCN(c2ncccn2)CC1)c1ccccc1 | -0.55% |
| COc1ccc(C2CC(c3cccs3)=NN2c2ccc(F)cc2)cc1OC (stereo not given) | -5.19% |
| CC(=O)c1cc(C#N)c(N2CCCCC2)nc1C | 2.46% |
| O=C1CC(c2c(F)cccc2Cl)C(n2cncn2)C(O)=C1C1NCCc2ccccc21 (stereo not given) | -3.15% |
| O=C(O)c1ccc(N/N=C/c2ccc3ncccc3c2)cc1 | 37.4% (active) |
| C(=N\Nc1ccc2ccccc2n1)/c1ccc2c(c1)OCO2 | 68.7% (active) |
| NC(=O)Nc1ccccc1C(=O)NCCc1ccccc1 | -28.8% |
| NS(=O)(=O)c1ccc(N2C(=O)C3C4CC(C(Br)C4Br)C3C2=O)cc1 (stereo not given) | 2.56% |
| CCOC(=O)CN/C=C(\C#N)c1ccc(F)cc1 | 1.52% |
| Cc1ccc(-c2cn3cc([N+](=O)[O-])ccc3n2)cc1 | -37.1% |
| CCN(CC)C(=O)c1ccc(O)c(OC)c1 | 1.97% |
| Cc1cc(C(=O)Cn2cnc3cc([N+](=O)[O-])ccc3c2=O)c(C)n1CC1CCCO1 (stereo not given) | -2.94% |
| O=C(CC1SC(=Nc2ccccc2F)N(CCN2CCOCC2)C1=O)Nc1ccc(F)cc1F (stereo not given) | 2.14% |
| Cc1cc([N+](=O)[O-])nn1Cc1ccc(F)cc1 | 6.91% |
| CC1CC(C)(C)NC(=S)N1CCC(=O)N1CCN(Cc2ccccc2)CC1 (stereo not given) | -1.54% |
| O=C(NCCCO)/C(=C\C=C\c1ccccc1)NC(=O)c1ccccc1Cl | 3.7% |
| COc1ccc(C(=O)Nc2ccccc2C(=O)N/N=C/c2ccc(O)c(OC)c2)cc1 | 99.9% (active) |
| CS(=O)(=O)N1CCC(C(=O)N2CCN(c3ccccc3)CC2)CC1 | 7.02% |
| O=C(Nc1cccc([N+](=O)[O-])c1)Nc1ccc(Cl)cn1 | -18.6% |
| Cc1ncoc1C(=O)NCCC(c1ccccc1)c1ccccc1 | -1.04% |

| SMILES | inhibition |
| --- | --- |
| Cc1cccc(N2CCN(c3ccc(NC(=O)/C=C\C(=O)O)cc3)CC2)c1 | 1.29% |
| COc1ccc(-c2noc(-c3ccc(C)cc3)n2)cc1 | -36.1% |
| Cc1ccc(NC(=O)CN(C)CC(=O)Nc2cccc(F)c2)cc1[N+](=O)[O-] | 34.4% (active) |
| O=C(Nc1ccc2c(c1)OCCO2)c1cnccn1 | -23.3% |
| O=C(NC(Nc1nc2ccc([N+](=O)[O-])cc2s1)(C(F)(F)F)C(F)(F)F)c1ccccc1 | 60.6% (active) |
| NC(=O)C1CCN(Cc2nc3c(Br)cc(Br)cc3c(=O)[nH]2)CC1 | 3.52% |
| CN1c2ccccc2-c2nc3ccccc3n2C1c1ccco1 (stereo not given) | -3.93% |
| Cc1cccc(NC(=O)c2ccc3ccccc3n2)n1 | -31.6% |
| CCOc1ncccc1C(=O)OCc1cn2cc(Cl)ccc2n1 | -9.01% |
| O=C(COC(=O)CCc1ccc(S(=O)(=O)N2CCOCC2)cc1)Nc1cccc(Cl)c1 | -8.09% |
| CCOC(=O)N1CCN(C(=O)C2CCN(Cc3ccc(OC)cc3OC)CC2)CC1 | 5.92% |
| CSC(=S)N/N=C/c1c[nH]c2ccccc12 | -6.4% |
| Cc1ccc2[nH]c(C)c(CCNC(=O)NC3CCCCC3)c2c1 | 8.57% |
| Cc1ccc(CN(C)CC(=O)Nc2cccc([N+](=O)[O-])c2)o1 | 8.85% |
| CC(CC(=O)O)CC(=O)NNC(=O)c1cccc(Br)c1 (stereo not given) | -8.27% |
| Cc1nnc(CN(C)Cc2cn[nH]c2-c2ccc(-c3ccccc3)cc2)o1 | -18.1% |
| COC(=O)C1=C(C)N(C(C)c2ccccc2)C(=O)/C1=C\c1ccco1 (stereo not given) | 6.65% |
| O=C(CCl)N(Cc1cccc([N+](=O)[O-])c1)c1cccc(Cl)c1 | 60.4% (active) |
| C=CCn1c(C)cc(C2=NNC(=NCC)SC2)c1C | 94.7% (active) |
| Clc1ccc2nc(CSc3ccccc3)cn2c1 | 35.4% (active) |
